The supplement of paper PMC9694430
Values joined by “and” are separate entries in the source; they are usually repeats but may differ in a detail not shown here. Equal values may be shown once.

What was measured:
Test in all cases: thermal shift delta Tm vs DMSO control; higher = stronger stabilization (binding)
Details in all cases: 12.5 µM; protein concentration 2 µM
LOC_OS01G01410-cb001 = test system: LOC_OS01G01410-cb001
Method in brief: (§1)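 Thermal shift values come from differential scanning fluorimetry on purified rice kinase domains made in E. coli, with melting temperatures obtained from Boltzmann fits. Samples of 19.5 μl held 2 μM kinase, 100 mM potassium phosphate pH 7.5, 150 mM NaCl, 10% glycerol, 5 × SYPRO Orange and compound in DMSO, and were heated from 25°C to 95°C at 0.05°C/s. Each shift is a triplicate mean relative to the DMSO-only protein sample.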

LOC_OS01G02750-cb003 = test system: LOC_OS01G02750-cb003
Method in brief: as §1

LOC_OS01G10900-cb004 = test system: LOC_OS01G10900-cb004
Method in brief: as §1

LOC_OS01G13800-cb001 = test system: LOC_OS01G13800-cb001
Method in brief: as §1

LOC_OS01G14860-cb001 = test system: LOC_OS01G14860-cb001
Method in brief: as §1

LOC_OS01G21960-cb002 = test system: LOC_OS01G21960-cb002
Method in brief: as §1

LOC_OS01G39600-cb002 = test system: LOC_OS01G39600-cb002
Method in brief: as §1

LOC_OS01G48390-cb002 = test system: LOC_OS01G48390-cb002
Method in brief: as §1

LOC_OS01G51400-cb002 = test system: LOC_OS01G51400-cb002
Method in brief: as §1

LOC_OS01G52050-cb004 = test system: T1, LOC_OS01G52050-cb004
T1 sequence (whole entry): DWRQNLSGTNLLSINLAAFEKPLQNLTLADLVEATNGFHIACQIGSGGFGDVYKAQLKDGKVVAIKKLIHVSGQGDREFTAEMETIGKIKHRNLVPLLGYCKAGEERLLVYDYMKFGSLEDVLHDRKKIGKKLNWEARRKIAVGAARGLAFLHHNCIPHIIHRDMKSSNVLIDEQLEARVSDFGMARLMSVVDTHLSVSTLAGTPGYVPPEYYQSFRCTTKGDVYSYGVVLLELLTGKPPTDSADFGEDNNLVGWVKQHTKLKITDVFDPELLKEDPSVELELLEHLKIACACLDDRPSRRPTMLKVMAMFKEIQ
Method in brief: as §1
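Note: purified Escherichia coli-expressed rice kinase domain construct.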

Compound	thermal shift delta Tm (LOC_OS01G01410-cb001)	thermal shift delta Tm (LOC_OS01G02750-cb003)	thermal shift delta Tm (LOC_OS01G10900-cb004)	thermal shift delta Tm (LOC_OS01G13800-cb001)	thermal shift delta Tm (LOC_OS01G14860-cb001)	thermal shift delta Tm (LOC_OS01G21960-cb002)	thermal shift delta Tm (LOC_OS01G39600-cb002)	thermal shift delta Tm (LOC_OS01G48390-cb002)	thermal shift delta Tm (LOC_OS01G51400-cb002)	thermal shift delta Tm (LOC_OS01G52050-cb004)
C[C@@H]1CCN(C(=O)CC#N)C[C@@H]1N(C)c1ncnc2[nH]ccc12	0.9 °C and -0.07 °C	0.59 °C and 1.29 °C	1.82 °C and 1.15 °C	-0.91 °C and -0.21 °C	0.33 °C and 0.19 °C	0.43 °C and 0.81 °C	1.17 °C and 1.71 °C	1.08 °C and 0.82 °C	0.59 °C and 0.38 °C	0.05 °C and 0.04 °C
C=CC(=O)N1CC[C@@H](Oc2nc(Nc3ccc(N4CCC(N5CCN(C)CC5)CC4)cc3)c(C(N)=O)nc2CC)C1 [Naquotinib(ASP8273)]	5.21 °C	1.59 °C	4.44 °C	-0.4 °C	4.17 °C	2.68 °C	1.51 °C	3.38 °C	-0.03 °C	2.34 °C
O=C1NC(=O)C(c2cnc3ccccn23)=C1c1cn2c3c(cc(F)cc13)CN(C(=O)N1CCCCC1)CC2	0.36 °C	0.62 °C	0.19 °C	0.44 °C	4.55 °C	2.13 °C	5.95 °C	0.1 °C	0.37 °C	0.22 °C
O=C(Nc1cccc(Nc2ncc(Br)c(NCCc3cnc[nH]3)n2)c1)N1CCCC1	5.28 °C	2.32 °C	0.86 °C	0.31 °C	4.24 °C	3.16 °C	7.21 °C	4.8 °C	1.21 °C	11.9 °C
C[C@@H](Oc1cc(-n2cnc3ccc(CN4CCN(C)CC4)cc32)sc1C(N)=O)c1ccccc1C(F)(F)F	0.17 °C	0.34 °C	3.48 °C	0.56 °C	0.12 °C	1.19 °C	0.33 °C	0.1 °C	-0.17 °C	0.53 °C
Cc1ccc(Nc2nccc(N(C)c3ccc4c(C)n(C)nc4c3)n2)cc1S(N)(=O)=O	2.81 °C	0.47 °C	1.7 °C	0.62 °C	1.21 °C	1.29 °C	1.56 °C	4.66 °C	0.3 °C	0.89 °C
COC1(c2sc3c(N4CCOCC4)nc(-c4cnc(N)nc4)nc3c2C)COC1	1.79 °C	-0.24 °C	1.43 °C	0.47 °C	0.4 °C	0.39 °C	0.28 °C	0 °C	-0.11 °C	0.03 °C
COc1ccc(-c2cc3nccn3c(Nc3ncccc3C(N)=O)n2)cc1OC	1.05 °C	1.45 °C	1.83 °C	0.09 °C	6.47 °C	2.98 °C	0.18 °C	1.07 °C	0.17 °C	2.44 °C
Cc1cc(Nc2ncnc3ccc(-c4ccc(CNCCS(C)(=O)=O)o4)cc23)ccc1Oc1ccn2ncnc2c1 [HER2-Inhibitor-1]	1.34 °C	2.06 °C	3.1 °C	0.55 °C	2.31 °C	1.18 °C	3.89 °C	0.83 °C	0.03 °C	1.36 °C
CC1(C)OC(=O)C=C[C@]2(C)[C@H]3CC[C@@]4(C)[C@H](c5ccoc5)OC(=O)[C@H]5O[C@]54[C@]3(C)C(=O)C[C@@H]12 [Obacunone]	0.06 °C	0.16 °C	0.26 °C	0.37 °C	0.35 °C	0.13 °C	-0.45 °C	0.82 °C	-0.06 °C	3 °C
c1cn2cc(-c3ccc4cn[nH]c4c3)nc(Nc3ccc(N4CCOCC4)cc3)c2n1 [Entospletinib (GS-9973)]	2.35 °C	3.16 °C	0.19 °C	-0.33 °C	1.77 °C	1.76 °C	4.22 °C	0.98 °C	-0.11 °C	3.88 °C
CCOc1cc(N2CCC(O)CC2)ccc1Nc1ncc2c(n1)N(C)c1ccccc1C(=O)N2C	0.48 °C	0.5 °C	0.7 °C	-0.03 °C	0.03 °C	0.41 °C	-0.54 °C	0.04 °C	0.06 °C	-0.47 °C
C[C@@H]1COCCN1c1cc(=O)n2c(n1)N(Cc1cncc(Cl)c1)[C@H](C(F)(F)F)CC2	0.21 °C	1.55 °C	0.48 °C	1.15 °C	0.32 °C	0.45 °C	0.34 °C	0.95 °C	0.31 °C	0.49 °C
COc1ccc2[nH]cc(/C=C3\C(=O)Nc4ccc(NC(=O)CCN5CCCCC5)cc43)c2c1	0.24 °C	1.49 °C	0.91 °C	1.6 °C	2.18 °C	1.64 °C	0.22 °C	0.82 °C	0.58 °C	0.72 °C
Cc1cc(Nc2cc(N3CCN(C)CC3)nc(Sc3ccc(NC(=O)C4CC4)cc3)n2)n[nH]1 [Tozasertib (VX-680, MK-0457)]	6.12 °C	6.08 °C	2.83 °C	0.07 °C	1.86 °C	1.49 °C	10.2 °C	3.05 °C	0.88 °C	1.66 °C
NC(=O)c1cnc2[nH]ccc2c1N[C@@H]1[C@@H]2CC3C[C@H]1C[C@@](O)(C3)C2	3.91 °C	3.77 °C	1 °C	0.16 °C	5.61 °C	2.38 °C	5.22 °C	4.09 °C	0.18 °C	4.66 °C
O=C(c1ccc(F)c(F)c1Nc1ccc(I)cc1F)N1CC(O)([C@@H]2CCCCN2)C1 [Cobimetinib (GDC-0973, RG7420)]	0.62 °C	1.67 °C	0.3 °C	0.01 °C	0.39 °C	0.36 °C	-0.03 °C	0.12 °C	0.29 °C	0.44 °C
Cc1c(NC(=O)OC[C@@H]2COCCN2)cn2ncnc(Nc3ccc4c(cnn4Cc4cccc(F)c4)c3)c12	0.88 °C	-0.18 °C	0.06 °C	0.7 °C	0.19 °C	0.52 °C	0.91 °C	0.07 °C	0.14 °C	0.23 °C
CC[C@@H]1C(=O)N(C)c2cnc(Nc3ccc(C(=O)NC4CCN(C)CC4)cc3OC)nc2N1C1CCCC1	1.63 °C	-0.86 °C	-0.01 °C	-0.37 °C	-0.16 °C	0.05 °C	0.36 °C	-0.02 °C	-0.01 °C	0.06 °C
Cc1cc([C@@H](C)Nc2ccccc2C(=O)O)c2nc(N3CCOCC3)cc(=O)n2c1	0.29 °C	1.55 °C	0.27 °C	0.31 °C	0.56 °C	1.03 °C	0.03 °C	0.29 °C	0.07 °C	0.43 °C
